{"source": "PubChem BioAssay (EPA / NIEHS)", "key": {"[1]": {"target": "human Opioid Receptor Mu (Opiate Mu), OPRM1 (gene 4988) (UniProt P35372)", "sequence (P35372 whole entry, looked up)": "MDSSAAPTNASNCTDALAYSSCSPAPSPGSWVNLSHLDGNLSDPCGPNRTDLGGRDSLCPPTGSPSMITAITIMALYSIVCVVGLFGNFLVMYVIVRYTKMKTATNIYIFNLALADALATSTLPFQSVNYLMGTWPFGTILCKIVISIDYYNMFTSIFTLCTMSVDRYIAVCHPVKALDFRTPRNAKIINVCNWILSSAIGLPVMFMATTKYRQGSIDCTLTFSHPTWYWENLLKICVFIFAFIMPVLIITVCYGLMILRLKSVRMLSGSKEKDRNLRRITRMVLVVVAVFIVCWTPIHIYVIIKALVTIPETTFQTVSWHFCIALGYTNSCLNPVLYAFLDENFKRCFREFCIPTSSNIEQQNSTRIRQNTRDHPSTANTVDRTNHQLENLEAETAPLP", "test": "NVS_GPCR_hOpiate_mu: NovaScreen (NVS) G Protein-Coupled Receptor Assay for human Opioid Receptor Mu (Opiate Mu) (AID 2283290);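 note: hits lower bound tracer signal versus DMSO meaning displacement of the ligand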", "outline": "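Primary screen in duplicate at 25 uM, with actives followed in concentration series. CHO-derived receptor membranes, cell-free; bound radioligand read by scintillation counting after filtration at 2.5 h, decrease scored against DMSO.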"}, "[2]": {"target": "rat Serotonin, 5-Hydroxytryptamine Receptor (5HT), Non-Selective Binding, Htr1a (gene 24473) (UniProt P19327)", "sequence (P19327 whole entry, looked up)": "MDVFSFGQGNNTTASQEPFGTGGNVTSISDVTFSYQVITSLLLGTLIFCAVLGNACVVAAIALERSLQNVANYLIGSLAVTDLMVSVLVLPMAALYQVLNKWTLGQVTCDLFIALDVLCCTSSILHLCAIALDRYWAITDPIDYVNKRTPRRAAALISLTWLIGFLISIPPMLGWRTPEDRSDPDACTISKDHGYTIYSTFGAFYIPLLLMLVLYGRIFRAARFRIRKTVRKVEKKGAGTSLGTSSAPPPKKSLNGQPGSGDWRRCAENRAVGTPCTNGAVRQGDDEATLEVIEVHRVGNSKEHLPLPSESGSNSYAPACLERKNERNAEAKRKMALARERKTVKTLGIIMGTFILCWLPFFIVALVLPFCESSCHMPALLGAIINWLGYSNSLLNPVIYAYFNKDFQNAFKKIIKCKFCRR", "test": "NVS_GPCR_r5HT_NonSelective: NovaScreen (NVS) G Protein-Coupled Receptor Assay for rat Serotonin, 5-Hydroxytryptamine Receptor (5HT), Non-Selective Binding (AID 2283295)", "procedure": "NVS_GPCR_r5HT_NonSelective is a biochemical, single-readout assay that uses extracted gene-proteins from Rat cortical membranes in a tissue-based cell-free assay. Measurements were taken 1 hour after chemical dosing in a 48-well plate.NVS_GPCR_r5HT_NonSelective is one of one assay component(s) measured or calculated from the NVS_GPCR_r5HT_NonSelective assay. It is designed to make measurements of radioligand binding, a form of binding reporter, as detected with scintillation counting signals by Filter-based radiodetection technology.Data from the assay component NVS_GPCR_r5HT_NonSelective was analyzed into 1 assay endpoint. This assay endpoint, NVS_GPCR_r5HT_NonSelective, was analyzed in the positive analysis fitting direction relative to DMSO as the negative control and baseline of activity. Using a type of binding reporter, loss-of-signal activity can be used to understand changes in the binding as they relate to the gene Htr1a. Furthermore, this assay endpoint can be referred to as a primary readout, because the performed assay has only produced 1 assay endpoint. To generalize the intended target to other relatable targets, this assay endpoint is annotated to the gpcr intended target family, where the subfamily is rhodopsin-like receptor.\nBinding assays used specific radioligands (tritiated, iodinated) with non-radioactive competitive displacement ligands in agonist or antagonist protocols (as indicated) and various reference compounds and inhibitors to titrate specific binding to receptors and transporters. Most enzyme assays (CYPs, kinases, phosphatases, proteases, HDACs) used recombinant protein and specific substrates (fluorescence mostly, some colorimetric and radioactive) and inhibitors, followed by a biochemical separation of substrate and product. All assays for the biochemical HTS were initially run in duplicate at a single concentration (10 uM for CYP450 assays and 25 uM for all others). […] Each assay was run with positive and negative controls, and concurrent controls on every plate. The follow-up (secondary) screen tested active chemical-pairs in concentration series, as well as a few additional assays not tested in the primary screen, some selected negative inactives, and several cases re-run in the concentration series for confirmatory purposes."}, "[3]": {"target": "rat Adrenergic Receptor, Beta (Adrb), Non-selective Binding, Adrb1 (gene 24925) (UniProt P18090)", "sequence (P18090 whole entry, looked up)": "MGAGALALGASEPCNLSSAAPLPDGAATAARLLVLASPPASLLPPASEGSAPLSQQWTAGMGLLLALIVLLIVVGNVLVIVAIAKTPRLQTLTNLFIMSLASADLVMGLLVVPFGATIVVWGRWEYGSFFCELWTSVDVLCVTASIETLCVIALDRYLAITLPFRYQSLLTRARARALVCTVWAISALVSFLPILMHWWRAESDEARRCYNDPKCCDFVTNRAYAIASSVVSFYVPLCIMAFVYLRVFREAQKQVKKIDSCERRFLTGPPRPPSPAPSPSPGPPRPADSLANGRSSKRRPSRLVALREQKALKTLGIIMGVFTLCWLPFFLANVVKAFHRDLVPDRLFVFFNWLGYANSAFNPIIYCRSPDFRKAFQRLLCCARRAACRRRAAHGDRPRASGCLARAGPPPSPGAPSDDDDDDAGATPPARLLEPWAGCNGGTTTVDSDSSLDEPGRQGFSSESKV", "test": "NVS_GPCR_rAdrb_NonSelective: NovaScreen (NVS) G Protein-Coupled Receptor Assay for rat Adrenergic Receptor, Beta (Adrb), Non-selective Binding (AID 2283298)", "outline": "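Non-selective beta-adrenergic radioligand binding in rat cortical membranes, 1 h incubation, filter-based scintillation read-out. Primary screen 25 uM in duplicate; hits retested in concentration-response up to 50 uM, DMSO baseline.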"}, "[4]": {"target": "rat Adrenergic, Alpha 1, Non-selective Receptor (Adra1), Adra1a (gene 29412) (UniProt P43140)", "sequence (P43140 whole entry, looked up)": "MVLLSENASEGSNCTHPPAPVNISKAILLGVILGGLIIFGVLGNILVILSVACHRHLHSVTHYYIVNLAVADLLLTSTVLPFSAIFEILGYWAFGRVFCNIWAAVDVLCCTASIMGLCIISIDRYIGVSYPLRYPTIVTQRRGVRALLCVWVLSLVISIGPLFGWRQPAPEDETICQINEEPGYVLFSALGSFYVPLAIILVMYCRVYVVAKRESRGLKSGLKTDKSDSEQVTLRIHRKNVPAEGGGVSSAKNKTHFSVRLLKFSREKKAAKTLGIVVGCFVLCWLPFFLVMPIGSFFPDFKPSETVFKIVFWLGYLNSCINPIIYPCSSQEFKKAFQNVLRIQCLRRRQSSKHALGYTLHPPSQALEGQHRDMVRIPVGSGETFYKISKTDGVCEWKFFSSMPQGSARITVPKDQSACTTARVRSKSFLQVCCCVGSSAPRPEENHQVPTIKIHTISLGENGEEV", "test": "NVS_GPCR_rAdra1_NonSelective: NovaScreen (NVS) G Protein-Coupled Receptor Assay for rat Adrenergic, Alpha 1, Non-selective Receptor (Adra1) (AID 2283289)", "outline": "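Rat forebrain membranes; radioligand displacement read by filter-based scintillation counting 1 h after dosing. Primary screen in duplicate at 25 uM; hits (e.g. ≥30% inhibition) rerun as concentration–response to 50 uM max. Fitted versus DMSO.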"}, "[5]": {"target": "guinea pig Serotonin, 5-Hydroxytryptamine Receptor 4 (5HT4), HTR4 (gene 100135548) (UniProt O70528)", "sequence (O70528 whole entry, looked up)": "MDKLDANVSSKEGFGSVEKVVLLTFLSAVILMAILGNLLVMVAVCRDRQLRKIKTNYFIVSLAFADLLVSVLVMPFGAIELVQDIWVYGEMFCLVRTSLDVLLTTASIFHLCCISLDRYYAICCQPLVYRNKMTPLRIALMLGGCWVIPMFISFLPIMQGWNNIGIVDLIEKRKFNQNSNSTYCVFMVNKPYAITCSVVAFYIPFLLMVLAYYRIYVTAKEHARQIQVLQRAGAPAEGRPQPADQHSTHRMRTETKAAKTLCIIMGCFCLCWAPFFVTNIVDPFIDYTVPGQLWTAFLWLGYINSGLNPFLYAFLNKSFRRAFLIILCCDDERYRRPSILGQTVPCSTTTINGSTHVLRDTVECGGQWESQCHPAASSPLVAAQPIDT", "test": "NVS_GPCR_g5HT4: NovaScreen (NVS) G Protein-Coupled Receptor Assay for guinea pig Serotonin, 5-Hydroxytryptamine Receptor 4 (5HT4) (AID 2283294)", "outline": "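Guinea pig striatal membranes; radioligand competitive displacement, filtration and scintillation counting after 1 h. Primary screen in duplicate at 25 uM; actives then tested in concentration series; loss of binding signal fitted relative to DMSO.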"}, "[6]": {"test_system": "rat Adrenergic, Alpha 1B Receptor (Adra1B), gene 24173", "test": "NVS_GPCR_rAdra1B: NovaScreen (NVS) G Protein-Coupled Receptor Assay for rat Adrenergic, Alpha 1B Receptor (Adra1B) (AID 2283297)", "outline": "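Rat liver membranes, radioligand displacement with filter-based scintillation detection, 1 h incubation. Primary screen in duplicate at 25 uM; actives retested in concentration series; activity relative to DMSO.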"}, "[7]": {"target": "rat Adrenergic, Alpha 1A Receptor (Adra1A), Adra1a (gene 29412) (UniProt P43140)", "sequence (P43140 whole entry, looked up)": "as the sequence (P43140 whole entry, looked up) above", "test": "NVS_GPCR_rAdra1A: NovaScreen (NVS) G Protein-Coupled Receptor Assay for rat Adrenergic, Alpha 1A Receptor (Adra1A) (AID 2283296)", "outline": "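Rat cortical membranes pretreated with chlorethyl clonidine; competitive radioligand displacement, 1 h. Filter-based scintillation counting. Primary screen in duplicate at 25 uM, actives followed in concentration series.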"}, "[8]": {"target": "rat Adrenergic Receptor, Alpha 2 (Adra2), Non-selective Binding, Adra2a (gene 25083) (UniProt P22909)", "sequence (P22909 whole entry, looked up)": "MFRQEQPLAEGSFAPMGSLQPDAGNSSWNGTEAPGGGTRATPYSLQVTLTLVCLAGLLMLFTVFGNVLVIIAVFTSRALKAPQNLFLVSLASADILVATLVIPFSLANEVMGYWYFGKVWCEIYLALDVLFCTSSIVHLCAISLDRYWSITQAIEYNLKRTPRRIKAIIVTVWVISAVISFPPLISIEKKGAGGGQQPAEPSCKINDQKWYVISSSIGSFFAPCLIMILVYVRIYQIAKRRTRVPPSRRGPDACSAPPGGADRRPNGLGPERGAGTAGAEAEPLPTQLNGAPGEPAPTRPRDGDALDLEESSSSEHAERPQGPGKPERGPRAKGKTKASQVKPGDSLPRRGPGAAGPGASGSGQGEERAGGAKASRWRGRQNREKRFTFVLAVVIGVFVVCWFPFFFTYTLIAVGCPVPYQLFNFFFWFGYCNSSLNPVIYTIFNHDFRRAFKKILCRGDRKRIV", "test": "NVS_GPCR_rAdra2_NonSelective: NovaScreen (NVS) G Protein-Coupled Receptor Assay for rat Adrenergic Receptor, Alpha 2 (Adra2), Non-selective Binding (AID 2283299)", "outline": "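Rat cortical membranes, radioligand competitive displacement read by filter-based scintillation counting 1.25 hours after dosing. Primary screen in duplicate at 25 uM; actives followed up in concentration series.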"}, "[9]": {"target": "guinea pig Bradykinin Receptor B2 (BK2), BDKRB2 (gene 100135486) (UniProt O70526)", "sequence (O70526 whole entry, looked up)": "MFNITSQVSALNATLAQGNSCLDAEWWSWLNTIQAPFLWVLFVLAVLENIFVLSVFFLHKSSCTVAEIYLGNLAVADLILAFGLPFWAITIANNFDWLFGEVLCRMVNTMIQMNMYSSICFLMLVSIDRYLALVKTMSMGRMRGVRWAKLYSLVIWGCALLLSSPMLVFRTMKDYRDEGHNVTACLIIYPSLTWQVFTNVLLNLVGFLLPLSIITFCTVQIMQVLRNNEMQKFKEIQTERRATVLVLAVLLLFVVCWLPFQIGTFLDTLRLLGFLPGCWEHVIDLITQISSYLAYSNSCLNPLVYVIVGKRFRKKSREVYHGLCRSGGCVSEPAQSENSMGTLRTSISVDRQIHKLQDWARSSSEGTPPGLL", "test": "NVS_GPCR_gBK2: NovaScreen (NVS) G Protein-Coupled Receptor Assay for guinea pig Bradykinin Receptor B2 (BK2) (AID 2283292)", "outline": "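Radioligand displacement on guinea pig ileum membranes for 1 h, read by filter-based scintillation counting; loss of signal relative to DMSO. Compounds were screened in duplicate at 25 uM, and those passing the threshold were retested in concentration-response up to 50 uM.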"}, "[10]": {"target": "mouse Cholecystokinin, CCK2 Receptor (CCKB), Cckbr (gene 12426) (UniProt P56481)", "sequence (P56481 whole entry, looked up)": "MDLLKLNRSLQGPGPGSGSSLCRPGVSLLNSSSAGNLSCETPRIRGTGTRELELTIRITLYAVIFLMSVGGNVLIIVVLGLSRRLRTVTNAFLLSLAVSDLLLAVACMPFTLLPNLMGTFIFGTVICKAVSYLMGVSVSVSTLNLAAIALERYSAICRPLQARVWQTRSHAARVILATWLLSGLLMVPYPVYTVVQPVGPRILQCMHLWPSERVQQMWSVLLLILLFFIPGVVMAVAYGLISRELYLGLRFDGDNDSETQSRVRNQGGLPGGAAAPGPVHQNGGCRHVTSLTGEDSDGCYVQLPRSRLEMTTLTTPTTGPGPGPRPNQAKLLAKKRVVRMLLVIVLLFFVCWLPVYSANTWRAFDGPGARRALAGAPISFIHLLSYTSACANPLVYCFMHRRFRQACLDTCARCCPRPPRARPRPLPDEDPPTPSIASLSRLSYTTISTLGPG", "test": "NVS_GPCR_mCKKBCentral: NovaScreen (NVS) G Protein-Coupled Receptor Assay for mouse Cholecystokinin, CCK2 Receptor (CCKB) (AID 2283293)", "outline": "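Radioligand displacement binding on mouse forebrain membranes, 2 h exposure, filter-based scintillation counting. Primary screen in duplicate at 25 uM; actives (e.g. ≥30% inhibition) retested in concentration-response up to 50 uM; loss of binding signal relative to DMSO.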"}}, "note": "Results filed as inconclusive are left out. Activity calls are given as the source filed them. Rule for the calls: active = hit-call score of the fitted dose curve at least 0.9, where 1 is the maximum; inconclusive = response in the unintended direction; inactive = score below 0.9."}
{"compound": "CC1=C(/C=C/C(C)=C/C=C/C(C)=C/CO)C(C)(C)CCC1", "values": [{"measurement": "outcome", "setting": "[1]", "value": "inactive"}, {"measurement": "outcome", "setting": "[2]", "value": "inactive"}]}
{"compound": "CC(=O)C(C)=CC1C(C)=CCCC1(C)C", "note": "(stereo unspecified)", "values": [{"measurement": "outcome", "setting": "[2]", "value": "inactive"}, {"measurement": "outcome", "setting": "[3]", "value": "inactive"}]}
{"compound": "Cc1nc(-c2ccc3c(c2)CCN(CCC2CCC(NC(=O)/C=C/c4ccc(F)cc4)CC2)CC3)no1", "note": "(stereo unspecified)", "values": [{"measurement": "outcome", "setting": "[3]", "value": "inactive"}]}
{"compound": "Oc1ccc2c(c1)OC[C@@H](N1CCC(O)(c3ccc(F)cc3)CC1)[C@H]2O", "values": [{"measurement": "outcome", "setting": "[4]", "value": "inactive"}, {"measurement": "outcome", "setting": "[1]", "value": "inactive"}, {"measurement": "outcome", "setting": "[5]", "value": "inactive"}, {"measurement": "outcome", "setting": "[6]", "value": "inactive"}, {"measurement": "AC50", "setting": "[3]", "value": "5.17 µM (active)"}]}
{"compound": "Cc1nc(C)nc(N2C[C@@H](C)N(c3ccnc([C@@H](C)O)n3)[C@@H](C)C2)n1", "values": [{"measurement": "outcome", "setting": "[5]", "value": "inactive"}]}
{"compound": "CCOC(=O)CCC(=O)OCC", "values": [{"measurement": "outcome", "setting": "[1]", "value": "inactive"}, {"measurement": "outcome", "setting": "[7]", "value": "inactive"}, {"measurement": "outcome", "setting": "[8]", "value": "inactive"}]}
{"compound": "CCCCCCCCCCC", "values": [{"measurement": "outcome", "setting": "[9]", "value": "inactive"}]}
{"compound": "CCCCCCC(=O)OCC", "values": [{"measurement": "outcome", "setting": "[5]", "value": "inactive"}]}
{"compound": "CN1CCN(Cc2cc(-c3ccc4[nH]c(=O)oc4c3)co2)[C@@H](c2ccc(F)cc2)C1", "values": [{"measurement": "AC50", "setting": "[4]", "value": "8.23 µM (active)"}, {"measurement": "AC50", "setting": "[1]", "value": "22 µM (active)"}, {"measurement": "AC50", "setting": "[2]", "value": "0.0493 µM (active)"}, {"measurement": "AC50", "setting": "[7]", "value": "10.3 µM (active)"}, {"measurement": "AC50", "setting": "[6]", "value": "22 µM (active)"}]}
{"compound": "Nc1nc(N)c2nc(CNc3ccc(C(=O)N[C@@H](CCC(=O)O)C(=O)O)cc3)cnc2n1", "values": [{"measurement": "AC50", "setting": "[1]", "value": "5.21 µM (active)"}]}
{"compound": "NC(=O)Cn1c(=O)cc(CCN2CCN(c3nccc4sccc34)CC2)c2ccc(F)cc21", "values": [{"measurement": "AC50", "setting": "[4]", "value": "0.0868 µM (active)"}, {"measurement": "AC50", "setting": "[2]", "value": "0.0315 µM (active)"}, {"measurement": "AC50", "setting": "[7]", "value": "0.258 µM (active)"}, {"measurement": "AC50", "setting": "[6]", "value": "0.595 µM (active)"}, {"measurement": "AC50", "setting": "[8]", "value": "0.167 µM (active)"}]}
{"compound": "O=C(N[C@@H](Cc1ccccc1)[C@@H](O)C(=O)N1C[C@@H](O)[C@@H](O)C1)c1cc2cc(Cl)ccc2[nH]1", "values": [{"measurement": "AC50", "setting": "[1]", "value": "4.96 µM (active)"}, {"measurement": "AC50", "setting": "[10]", "value": "8.74 µM (active)"}, {"measurement": "outcome", "setting": "[2]", "value": "inactive"}]}
{"compound": "CC=Cc1ccc(O)c(OC)c1", "values": [{"measurement": "outcome", "setting": "[1]", "value": "inactive"}]}
